Test results taken from PubChem BioAssay AID624330 (Southern Research Specialized Biocontainment Screening …, 2012).
Among all 340,000 compounds or so, about 2,100 (0.62%) were called active.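 How the source made its calls: active means first-screen hits whose inhibition reached a set limit at any dose in the follow-up dose series; inconclusive means inhibition above the set first-screen limit but never retested; inactive means the rest.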 These entries were drawn from the full list. Potency and affinity values are given separately.

Biological target: Rac GTPase-activating protein 1 (Homo sapiens) (UniProt Q9H0H5)
Sequence (Q9H0H5 whole entry, looked up): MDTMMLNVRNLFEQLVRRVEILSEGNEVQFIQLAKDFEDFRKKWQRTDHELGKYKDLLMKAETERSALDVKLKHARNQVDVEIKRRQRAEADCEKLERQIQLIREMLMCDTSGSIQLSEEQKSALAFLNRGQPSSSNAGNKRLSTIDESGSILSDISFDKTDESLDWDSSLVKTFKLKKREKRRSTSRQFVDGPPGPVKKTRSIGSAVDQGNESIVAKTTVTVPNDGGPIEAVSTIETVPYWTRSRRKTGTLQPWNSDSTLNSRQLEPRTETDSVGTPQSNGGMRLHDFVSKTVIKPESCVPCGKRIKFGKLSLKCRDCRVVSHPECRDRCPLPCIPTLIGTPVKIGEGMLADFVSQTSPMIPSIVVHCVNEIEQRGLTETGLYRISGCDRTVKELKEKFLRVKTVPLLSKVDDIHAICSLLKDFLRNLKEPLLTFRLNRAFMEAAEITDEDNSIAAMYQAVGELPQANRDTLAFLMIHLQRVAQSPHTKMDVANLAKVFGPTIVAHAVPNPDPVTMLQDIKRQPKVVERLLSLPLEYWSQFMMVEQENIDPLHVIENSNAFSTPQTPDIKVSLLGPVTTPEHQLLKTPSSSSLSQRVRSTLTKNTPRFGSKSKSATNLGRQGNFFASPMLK
Test: MgcRacGAP GTPase-activating activity inhibitors, confirmation, biochemical, ADP Hunter fluorescence, primary and confirmatory (AID 624330);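 further: fluorescence reports GDP produced by GAP-driven GTP hydrolysis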
Conditions: MgcRacGAP-stimulated Rac1 GTP hydrolysis, at 30 µM, hits give high values, GST-tagged Rac1 F28L mutant substrate

inhibition, inactive:
Cc1c2cnn(CC(=O)NCCCN3CCCCC3C)c(=O)c2c(C)n1Cc1ccccc1 (configuration not stated) 8.86%, Clc1ccc2c(c1)Nc1ccccc1CC2 9.56%, O=C1CCc2ccccc2N1 3.09%, CCn1c(COc2ccc(=O)n(-c3ccccc3)n2)nnc1SC 7.04%, COc1cccc2c1C(=O)c1c(O)c3c(c(O)c1C2=O)CC(O)(C(C)=O)CC3OC1CC(O)C(O)C(C)O1 (configuration not stated) 11.6%, COc1cccc2c1C(=O)c1c(O)c3c(c(O)c1C2=O)CC(O)(C(=O)CO)CC3OC1CC(N(C)C)C(O)C(C)O1 (configuration not stated) 20.6%, CCCCC(=O)OCC(=O)C1(O)Cc2c(O)c3c(c(O)c2C(OC2CC(NC(=O)C(F)(F)F)C(O)C(C)O2)C1)C(=O)c1c(OC)cccc1C3=O (configuration not stated) 6.09%, COc1cccc2c1C(=O)c1c(O)c3c(c(O)c1C2=O)CC(O)(C(C)=O)CC3OC1CC(N(C)C)C(O)C(C)O1 (configuration not stated) 16.8%, COc1cccc2c1C(=O)c1c(O)c3c(c(O)c1C2=O)C[C@](O)(C(C)=O)C[C@H]3O[C@@H]1C[C@@H](N)[C@@H](O)[C@@H](C)O1 21.3%, C/C(=N\NC(=O)c1ccc(Cl)c(Cl)c1)c1cccc(NC(=O)C(C)C)c1 10%, CCCn1c2c(c(O)c(C(=O)NCc3ccccc3)c1=O)CCCC2 0.77%, COCCCN(C(=O)CSCC(=O)Nc1ccc(C)cc1)c1c(N)n(Cc2ccccc2)c(=O)[nH]c1=O 8.76%, COc1cc(NC(=O)CN2C(=O)NC(CC(C)C)C2=O)cc(OC)c1OC (configuration not stated) 6.04%, CC1(C)C(=O)Nc2ccccc2N1C(=O)CN1C(=O)NC(CCc2ccccc2)C1=O (configuration not stated) 2.92%, Cc1cc(C)cc(NC(=O)COC(=O)CCCNC(=O)c2ccc(Cl)cc2)c1 3.85%, COc1ccc(CCNC(=O)c2ccc(N3CCCC3=O)cc2)cc1OC 12.5%, COc1ccc(-c2nnn(CC(=O)N(CC(=O)NCCC(C)C)c3ccccc3)n2)cc1OC 1.41%, COc1ccc(-c2[nH]ncc2-c2ccc(Cl)cc2)c(O)c1 11.8%, Oc1ccc(-c2[nH]ncc2-c2ccc(Br)cc2)c(O)c1 26.8%, CC(C)(C)c1ccc(C(=O)N/C(=C\c2ccco2)C(=O)Nc2ccccc2C(=O)O)cc1 7.9%, C[C@H](NC(=O)C1CCN(S(=O)(=O)c2ccccc2)CC1)C(=O)NC1CC1 4.17%, O=C(NCc1ccc2c(c1)OCO2)c1cc(-c2ccccc2)c(N2CCOCC2)s1 11.5%, COc1ccc(C(=O)C2CCCN(C(=O)CCC3=NNC(=O)CC3)C2)c(C)c1 (configuration not stated) -12.3%, O=C1CCC(C(=O)N2CCCC(Nc3ccc(F)cc3)C2)=NN1 (configuration not stated) 13.7%, COc1ccc(N2CCN(C(=O)C3=NNC(=O)CC3)CC2)cc1 4.93%, Cc1ccc(NC2CCCN(C(=O)CCC3=NNC(=O)CC3)C2)cc1C (configuration not stated) 11.1%, O=C(O)c1ccc(S(=O)(=O)N(Cc2ccc(F)cc2)C2CCCCC2)cc1 7.41%, O=C(Nc1ccc(N2CCOCC2)nc1)c1ccc(F)cc1 3.12%, COc1ccc2cc(/C=N/NC(=O)c3c(Cl)cnn3C)c(Cl)nc2c1 3.85%, Clc1ccc(/C=N/Nc2ncnc3nc[nH]c23)cc1 19.8%, Cc1ccc(CCNc2ncnc(Cl)c2N)cc1 6.24%, Nc1c(Cl)ncnc1N/N=C/c1cccnc1 -0.02%, Nc1c(Cl)ncnc1N/N=C/c1cccc(O)c1 -2.65%, COc1ccc(/C=N/Nc2ncnc(Cl)c2N)cc1OC 9.22%, Nc1c(Cl)ncnc1NCCO 12.3%, COc1cccc(/C=N/Nc2ncnc(Cl)c2N)c1O 7.43%, Cc1ccc(/C=N/Nc2ncnc3nc[nH]c23)cc1 11.9%, CC1CCc2cc(F)ccc2N1C(=O)CN1C(=O)c2ccccc2C1=O (configuration not stated) 7.46%, FC(F)(F)c1ccncc1-c1nnc(C2CCCCC2)o1 12.4%, CCCC(c1nnnn1Cc1ccc(OC)cc1)N1CCC(C(N)=O)CC1 (configuration not stated) 3.71%, CC12CC(NC(=O)N1c1cccc(C(=O)N3CCN(c4ccccc4F)CC3)c1)c1ccccc1O2 (configuration not stated) 4.9%, COC(=O)c1ccc(/C=N/NC(=O)C2CC(=O)N(c3ccc(OC)cc3)C2)cc1 (configuration not stated) -2.9%, CN(CC(=O)Nc1ccccc1C(F)(F)F)C(=O)CN1C(=O)C2CCCCC2C1=O (configuration not stated) 8.57%, COc1cccc2sc3cc(NCc4ccc5c(c4)OCO5)ccc3c(=O)c12 3.16%, CCN(CC)C(=O)C1=C(C)N(Cc2ccc(F)cc2)C(=O)C(CC(=O)NCc2ccco2)C1 (configuration not stated) 13.8%, CCn1cnc2cc(NCc3ccc(Cl)cc3)ccc21 20%, CCn1cnc2cc(NCc3ccc(C)cc3)ccc21 25.6%, COc1cc(NC(=S)N2CCCCC2C)cc(OC)c1OC (configuration not stated) 12.9%, CC(C)(C#CC(O)(c1ccccc1)c1ccccc1)N1CCCC1 11.3%, C[C@H]1CN(S(=O)C(C)(C)C)[C@@H](CCO)/C1=C\CCO (some centres not stated) 5.48%, C=CCNC(=O)CC(=O)N/N=C/c1ccccc1F -1.62%, Cc1cccc(N2CC(C(=O)Nc3cccc(S(=O)(=O)N4CCCCC4)c3)CC2=O)c1C (configuration not stated) 5.62%, CCOc1ccccc1OCCCOc1ccc(C)cc1Cl 12%, CCCCn1c(C)nc2c(=O)n(C)c(=O)[nH]c21 4.63%, CCn1c(=O)n(C)c2c(=O)n(C)c(=O)n(C)c21 -0.22%, Cn1c(=O)c2nc(SCc3ccccc3)n(C)c2n(C)c1=O 6.08%, CNc1nc2c(c(=O)n(C)c(=O)n2C)n1Cc1ccccc1 -6.26%, CCOC(=O)c1nc2c(=O)n(C)c(=O)n(C)c2n(C)c1=O 0.79%, CCCCn1c(Cl)nc2c1c(=O)n(C)c(=O)n2C 9.62%, CCCn1nc(C(=O)NNC(=O)CCCOc2ccc(OC)cc2)c2ccccc2c1=O 1.29%, Cc1nc(N2CCCCC2)c2sc(=S)n(C)c2n1 5.47%, CCOc1ccc(C(=O)NCCc2ccc3c(c2)OCCO3)cc1 6.99%, O=C(Nc1cc(C(F)(F)F)ccc1N1CCOCC1)c1ccc(F)cc1 9.9%, CS(=O)(=O)c1nc(S(=O)(=O)c2ccc(Cl)cc2)c(N2CCCCC2)s1 5.12%, COCCCNC(=O)C1CCC(CNS(=O)(=O)c2ccc(Cl)cc2)CC1 (configuration not stated) -9.18%, O=C(COc1ccc2c3c(c(=O)oc2c1)CCC3)NCCCN1CCCC1=O 9.27%, CC(C)=CCC/C(C)=C/CNC(=O)CC1C[C@H](C(=O)N2CCOCC2)[C@@]2(C)c3[nH]c4ccccc4c3CCN2C1=O (some centres not stated) 7.27%, COc1ccc(-c2ccccc2[C@H]2[C@@H]3C=CC[C@@H](C)[C@@H]3C(=O)N2Cc2ccccc2)cc1 5.83%, C/C(=N\Nc1nc(-c2cc(C)ccc2C)cs1)c1cc2ccccc2oc1=O 6.23%, O=C(c1cc(Cl)ccc1F)N1CCCC(Nc2ccc3c(c2)OCCO3)C1 (configuration not stated) 30.3%, COc1ccc(C(=O)C2CCCN(C(=O)c3ccc(CSC)o3)C2)cc1F (configuration not stated) 5.42%, Cc1cc(C)c(C(=O)N2CCCC(Nc3ccc(F)cc3)C2)o1 (configuration not stated) 1.75%, CSCc1ccc(C(=O)N2CCCC(Nc3ccc(F)cc3)C2)o1 (configuration not stated) 7.33%, COC(=O)c1cccc(C(=O)N2CCCC(Nc3ccc4c(c3)OCCO4)C2)c1 (configuration not stated) 29.2%, Cc1cc(C)c(C(=O)N2CCCC(Nc3ccc(C)c(C)c3)C2)o1 (configuration not stated) -18%, O=C(c1ccccc1N1CCOCC1)N1CCCC(Nc2ccc(F)cc2)C1 (configuration not stated) 9.71%, Cc1ccc(NC2CCCN(C(=O)c3ccccc3N3CCOCC3)C2)cc1C (configuration not stated) 0.36%, O=S(=O)(c1ccccc1)c1nc(-c2ccccc2)oc1N1CCOCC1 6.03%, Cc1nnc(SCc2ccccc2)n1N -3.52%, O=C(O)c1ccc(/C=N/O)cc1 1.83%, CC(C)(C)NC(=O)C(c1ccccc1)N(C(=O)CNC(=O)c1cccs1)c1cccnc1 (configuration not stated) 4.59%, COc1ccc(C=O)cc1Cn1c(=O)n(CCC(=O)NCc2ccco2)c(=O)c2sccc21 8.39%, Cc1cccc(C(=O)Nc2cccc(C(=O)N/N=C/c3cccc(C)n3)c2)c1 13.9%, CSc1cc(SC)ncn1 1.8%, CC(C)(CN1CCOCC1)NS(=O)(=O)c1ccccc1 1.36%, CCN(CC(=O)Nc1cccc(F)c1)Cc1nc2ccccc2c(=O)[nH]1 -2.26%, CN(C)C(/C=C/Nc1ccc(C#N)cc1)=C(C#N)C#N 4.16%, Cc1ccc(C2=CSC3=NCCN23)cc1 11.6%, CC1=CC(C)(C)N(C(=O)CCl)c2cc(C)ccc21 2.46%, CC1=CC(C)(C)N(C(=O)CNC2CCCCC2)c2cc(C)ccc21 30.1%, CCOc1ccccc1C(C(=O)NC1CCCC1)N(C(=O)c1csnn1)C1CC1 (configuration not stated) 6.21%, CC(c1nnc(SCC(=O)NC(=O)NCc2ccco2)n1-c1ccc(Cl)cc1)N(C)C (configuration not stated) 4.03%
